# ChEMBL document CHEMBL1961873, “Compounds: GSK PKIS; Assays: Nanosyn kinase panel” (2012)
# Assays:
# [1] = test system: Tyrosine-protein kinase ABL1 (Homo sapiens), P00519 [T315I]; settings: at 1 µM
# [2] = test system: Tyrosine-protein kinase ABL1 (Homo sapiens), P00519 [Y253F]; settings: at 0.1 µM
# [3] = test system: Tyrosine-protein kinase ABL1 (Homo sapiens), P00519 [Y253F]; settings: at 1 µM
# [4] = biological target: Tyrosine-protein kinase ABL1 (Homo sapiens) (UniProt P00519); settings: at 0.1 µM
# [5] = biological target: Tyrosine-protein kinase ABL1 (Homo sapiens) (UniProt P00519); settings: at 1 µM
# [6] = biological target: ALK tyrosine kinase receptor (Homo sapiens) (UniProt Q9UM73); settings: at 0.1 µM
# Sequence of ALK tyrosine kinase receptor (Homo sapiens) (Q9UM73 19-1620 limits assumed): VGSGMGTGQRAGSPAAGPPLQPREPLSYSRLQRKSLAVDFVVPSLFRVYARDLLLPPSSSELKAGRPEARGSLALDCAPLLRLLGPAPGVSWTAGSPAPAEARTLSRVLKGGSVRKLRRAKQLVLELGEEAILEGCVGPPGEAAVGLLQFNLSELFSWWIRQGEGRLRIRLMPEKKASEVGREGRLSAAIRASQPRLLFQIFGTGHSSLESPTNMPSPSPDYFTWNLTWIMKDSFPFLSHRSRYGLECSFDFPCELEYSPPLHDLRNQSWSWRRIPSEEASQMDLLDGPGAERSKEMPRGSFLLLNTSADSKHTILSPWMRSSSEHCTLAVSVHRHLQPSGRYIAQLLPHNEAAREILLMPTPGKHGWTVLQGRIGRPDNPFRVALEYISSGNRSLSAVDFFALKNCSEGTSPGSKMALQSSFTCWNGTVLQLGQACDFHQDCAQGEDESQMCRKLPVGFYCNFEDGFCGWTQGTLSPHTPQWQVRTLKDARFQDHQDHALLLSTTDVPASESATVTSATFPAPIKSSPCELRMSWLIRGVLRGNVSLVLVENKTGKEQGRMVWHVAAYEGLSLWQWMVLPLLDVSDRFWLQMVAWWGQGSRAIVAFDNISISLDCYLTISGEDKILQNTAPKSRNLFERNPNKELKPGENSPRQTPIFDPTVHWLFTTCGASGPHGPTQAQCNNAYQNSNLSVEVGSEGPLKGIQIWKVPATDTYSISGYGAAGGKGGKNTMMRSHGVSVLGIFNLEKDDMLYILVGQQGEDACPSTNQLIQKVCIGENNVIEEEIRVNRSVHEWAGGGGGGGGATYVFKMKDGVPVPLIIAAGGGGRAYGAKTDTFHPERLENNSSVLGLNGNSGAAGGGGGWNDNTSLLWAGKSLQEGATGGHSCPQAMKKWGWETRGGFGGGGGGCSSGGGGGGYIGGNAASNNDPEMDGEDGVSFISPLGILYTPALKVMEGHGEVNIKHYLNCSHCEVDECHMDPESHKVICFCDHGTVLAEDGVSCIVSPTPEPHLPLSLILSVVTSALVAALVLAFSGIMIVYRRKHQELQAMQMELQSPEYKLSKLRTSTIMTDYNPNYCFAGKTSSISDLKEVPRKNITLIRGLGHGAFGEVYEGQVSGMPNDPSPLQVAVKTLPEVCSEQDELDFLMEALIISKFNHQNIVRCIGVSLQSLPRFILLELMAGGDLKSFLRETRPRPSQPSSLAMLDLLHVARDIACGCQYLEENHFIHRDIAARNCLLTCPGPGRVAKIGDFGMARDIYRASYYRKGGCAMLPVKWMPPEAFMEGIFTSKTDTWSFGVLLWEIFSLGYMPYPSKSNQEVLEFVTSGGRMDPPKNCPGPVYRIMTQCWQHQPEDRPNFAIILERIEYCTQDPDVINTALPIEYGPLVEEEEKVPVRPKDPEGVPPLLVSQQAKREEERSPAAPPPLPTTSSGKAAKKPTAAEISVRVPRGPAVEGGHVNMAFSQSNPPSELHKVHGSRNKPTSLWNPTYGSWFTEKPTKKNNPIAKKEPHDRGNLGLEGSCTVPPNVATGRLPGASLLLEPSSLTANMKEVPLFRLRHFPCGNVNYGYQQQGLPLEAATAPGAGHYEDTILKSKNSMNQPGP
# [7] = biological target: ALK tyrosine kinase receptor (Homo sapiens) (UniProt Q9UM73); settings: at 1 µM
# [8] = biological target: Tyrosine-protein kinase ABL2 (Homo sapiens) (UniProt P42684); settings: at 0.1 µM
# Sequence of Tyrosine-protein kinase ABL2 (Homo sapiens) (P42684 whole entry): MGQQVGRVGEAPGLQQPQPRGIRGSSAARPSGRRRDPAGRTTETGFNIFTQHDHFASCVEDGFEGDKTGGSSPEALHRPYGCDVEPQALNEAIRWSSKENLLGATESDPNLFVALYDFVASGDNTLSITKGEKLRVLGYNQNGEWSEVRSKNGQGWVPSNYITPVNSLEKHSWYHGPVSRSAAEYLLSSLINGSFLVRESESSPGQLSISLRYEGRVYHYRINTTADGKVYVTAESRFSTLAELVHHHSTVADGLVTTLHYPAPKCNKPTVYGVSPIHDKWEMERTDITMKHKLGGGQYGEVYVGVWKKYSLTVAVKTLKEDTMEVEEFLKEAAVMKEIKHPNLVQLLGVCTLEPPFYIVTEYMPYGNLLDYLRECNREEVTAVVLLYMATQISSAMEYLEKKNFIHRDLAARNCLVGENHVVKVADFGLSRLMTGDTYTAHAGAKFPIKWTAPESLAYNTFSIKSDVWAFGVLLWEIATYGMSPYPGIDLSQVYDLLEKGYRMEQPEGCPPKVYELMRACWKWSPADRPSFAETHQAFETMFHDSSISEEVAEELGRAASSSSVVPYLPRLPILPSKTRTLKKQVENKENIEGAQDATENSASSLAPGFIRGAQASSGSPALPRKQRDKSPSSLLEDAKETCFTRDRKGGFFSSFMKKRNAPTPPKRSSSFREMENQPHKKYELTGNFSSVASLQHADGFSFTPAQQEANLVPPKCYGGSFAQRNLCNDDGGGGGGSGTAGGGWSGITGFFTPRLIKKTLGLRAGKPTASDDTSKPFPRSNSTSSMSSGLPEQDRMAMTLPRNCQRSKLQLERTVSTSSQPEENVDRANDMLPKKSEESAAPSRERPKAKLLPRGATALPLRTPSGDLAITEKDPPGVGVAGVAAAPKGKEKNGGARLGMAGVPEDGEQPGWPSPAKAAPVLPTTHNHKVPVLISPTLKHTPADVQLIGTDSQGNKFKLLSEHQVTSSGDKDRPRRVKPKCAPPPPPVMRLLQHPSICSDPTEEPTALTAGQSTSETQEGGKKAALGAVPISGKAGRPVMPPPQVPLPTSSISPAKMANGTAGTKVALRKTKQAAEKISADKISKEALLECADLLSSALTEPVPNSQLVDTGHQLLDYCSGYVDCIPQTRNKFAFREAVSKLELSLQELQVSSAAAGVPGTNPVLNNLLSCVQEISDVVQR
# [9] = biological target: Tyrosine-protein kinase ABL2 (Homo sapiens) (UniProt P42684); settings: at 1 µM
# [10] = biological target: Tyrosine-protein kinase receptor UFO (Homo sapiens) (UniProt P30530); settings: at 0.1 µM
# [11] = biological target: Tyrosine-protein kinase receptor UFO (Homo sapiens) (UniProt P30530); settings: at 1 µM
# [12] = biological target: Tyrosine-protein kinase Blk (Homo sapiens) (UniProt P51451); settings: at 0.1 µM
# Sequence of Tyrosine-protein kinase Blk (Homo sapiens) (P51451 2-505 limits assumed): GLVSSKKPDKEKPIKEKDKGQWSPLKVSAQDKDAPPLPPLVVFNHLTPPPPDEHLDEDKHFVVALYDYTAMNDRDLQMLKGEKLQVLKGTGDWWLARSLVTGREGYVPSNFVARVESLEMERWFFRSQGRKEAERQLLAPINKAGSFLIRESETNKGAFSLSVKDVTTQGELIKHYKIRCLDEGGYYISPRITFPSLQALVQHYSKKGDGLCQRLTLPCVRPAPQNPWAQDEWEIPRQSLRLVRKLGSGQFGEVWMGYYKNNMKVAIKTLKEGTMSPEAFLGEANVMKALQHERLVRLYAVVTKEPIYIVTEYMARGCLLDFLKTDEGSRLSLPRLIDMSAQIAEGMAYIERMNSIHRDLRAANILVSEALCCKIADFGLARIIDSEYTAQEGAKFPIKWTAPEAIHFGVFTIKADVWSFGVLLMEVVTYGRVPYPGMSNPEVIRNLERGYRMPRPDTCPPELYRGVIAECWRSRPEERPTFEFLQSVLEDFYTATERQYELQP
# [13] = biological target: Tyrosine-protein kinase Blk (Homo sapiens) (UniProt P51451); settings: at 1 µM
# [14] = biological target: T1, Cytoplasmic tyrosine-protein kinase BMX (Homo sapiens) (UniProt P51813); settings: at 0.1 µM
# T1 sequence (whole entry): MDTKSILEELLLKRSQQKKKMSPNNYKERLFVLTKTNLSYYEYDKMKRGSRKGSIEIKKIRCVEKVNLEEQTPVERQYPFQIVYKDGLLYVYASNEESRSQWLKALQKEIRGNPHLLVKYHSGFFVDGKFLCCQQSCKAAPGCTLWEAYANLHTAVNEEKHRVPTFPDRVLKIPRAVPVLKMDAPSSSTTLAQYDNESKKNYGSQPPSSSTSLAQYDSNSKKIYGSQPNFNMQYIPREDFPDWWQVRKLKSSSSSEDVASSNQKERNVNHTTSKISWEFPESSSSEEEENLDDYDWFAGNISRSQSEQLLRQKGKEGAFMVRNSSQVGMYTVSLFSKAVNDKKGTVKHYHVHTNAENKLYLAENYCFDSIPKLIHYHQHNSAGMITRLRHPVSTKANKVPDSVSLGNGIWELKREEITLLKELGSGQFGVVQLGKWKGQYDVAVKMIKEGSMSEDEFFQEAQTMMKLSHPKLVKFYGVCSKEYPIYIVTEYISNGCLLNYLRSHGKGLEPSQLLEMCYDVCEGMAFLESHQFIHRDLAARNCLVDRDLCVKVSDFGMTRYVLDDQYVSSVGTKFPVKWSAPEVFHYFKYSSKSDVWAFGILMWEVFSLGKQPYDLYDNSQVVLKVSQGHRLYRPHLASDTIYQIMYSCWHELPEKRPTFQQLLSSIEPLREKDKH
# [15] = biological target: T1, Cytoplasmic tyrosine-protein kinase BMX (Homo sapiens); settings: at 1 µM
# [16] = biological target: Protein-tyrosine kinase 6 (Homo sapiens) (UniProt Q13882); settings: at 0.1 µM
# Sequence of Protein-tyrosine kinase 6 (Homo sapiens) (Q13882 whole entry, looked up): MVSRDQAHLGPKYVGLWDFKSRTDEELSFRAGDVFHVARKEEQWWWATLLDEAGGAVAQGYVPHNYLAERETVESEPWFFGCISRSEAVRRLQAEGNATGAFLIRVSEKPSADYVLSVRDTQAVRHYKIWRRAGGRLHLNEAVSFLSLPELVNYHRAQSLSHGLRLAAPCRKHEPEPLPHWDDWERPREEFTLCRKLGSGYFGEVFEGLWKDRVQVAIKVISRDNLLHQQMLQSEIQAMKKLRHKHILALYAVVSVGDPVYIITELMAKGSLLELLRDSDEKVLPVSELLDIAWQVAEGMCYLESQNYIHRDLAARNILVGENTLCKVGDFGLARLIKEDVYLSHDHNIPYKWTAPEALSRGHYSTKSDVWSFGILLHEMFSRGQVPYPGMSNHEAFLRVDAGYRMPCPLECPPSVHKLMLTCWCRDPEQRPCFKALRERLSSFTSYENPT
# [17] = biological target: Protein-tyrosine kinase 6 (Homo sapiens) (UniProt Q13882); settings: at 1 µM
# [18] = biological target: Tyrosine-protein kinase BTK (Homo sapiens) (UniProt Q06187); settings: at 0.1 µM
# Sequence of Tyrosine-protein kinase BTK (Homo sapiens) (Q06187 whole entry): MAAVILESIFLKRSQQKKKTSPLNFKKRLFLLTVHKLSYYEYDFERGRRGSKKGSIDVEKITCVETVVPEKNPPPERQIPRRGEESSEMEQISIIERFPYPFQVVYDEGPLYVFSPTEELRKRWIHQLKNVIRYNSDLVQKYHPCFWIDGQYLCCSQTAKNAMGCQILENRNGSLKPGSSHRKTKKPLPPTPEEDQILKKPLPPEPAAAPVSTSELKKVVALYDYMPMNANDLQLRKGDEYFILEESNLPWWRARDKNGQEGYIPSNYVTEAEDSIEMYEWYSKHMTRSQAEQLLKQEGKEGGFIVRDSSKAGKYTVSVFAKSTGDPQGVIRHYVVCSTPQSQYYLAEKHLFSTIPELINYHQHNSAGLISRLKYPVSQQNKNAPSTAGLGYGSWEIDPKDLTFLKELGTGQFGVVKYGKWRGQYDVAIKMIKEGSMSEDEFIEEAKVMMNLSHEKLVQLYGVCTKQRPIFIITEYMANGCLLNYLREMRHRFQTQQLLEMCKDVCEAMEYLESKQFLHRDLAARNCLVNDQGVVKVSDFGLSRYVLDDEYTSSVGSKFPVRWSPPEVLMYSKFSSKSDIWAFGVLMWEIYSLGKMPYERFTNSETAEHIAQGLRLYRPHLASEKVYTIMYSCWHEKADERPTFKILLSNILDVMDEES
# [19] = biological target: Tyrosine-protein kinase BTK (Homo sapiens) (UniProt Q06187); settings: at 1 µM
# [20] = biological target: Tyrosine-protein kinase CSK (Homo sapiens) (UniProt P41240); settings: at 0.1 µM;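 also: value given is the averaged percent inhibition of CSK kinase activity, from the GSK PKIS kinase inhibitor set screening panel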
# Sequence of Tyrosine-protein kinase CSK (Homo sapiens) (P41240 2-450 limits assumed): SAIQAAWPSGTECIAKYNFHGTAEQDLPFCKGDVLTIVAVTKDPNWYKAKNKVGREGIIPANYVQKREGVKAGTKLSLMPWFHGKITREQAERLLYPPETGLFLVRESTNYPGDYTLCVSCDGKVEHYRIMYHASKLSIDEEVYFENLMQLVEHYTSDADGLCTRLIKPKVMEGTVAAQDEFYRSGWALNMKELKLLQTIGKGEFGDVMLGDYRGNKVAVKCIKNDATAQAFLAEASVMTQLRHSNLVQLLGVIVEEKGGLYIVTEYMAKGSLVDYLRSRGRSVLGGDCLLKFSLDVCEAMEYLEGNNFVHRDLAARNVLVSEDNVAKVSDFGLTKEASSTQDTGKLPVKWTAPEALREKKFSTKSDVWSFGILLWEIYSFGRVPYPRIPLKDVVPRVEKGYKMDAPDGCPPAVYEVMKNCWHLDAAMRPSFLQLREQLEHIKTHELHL
SMILES,inhibition [1] [%],inhibition [2] [%],inhibition [3] [%],inhibition [4] [%],inhibition [5] [%],inhibition [6] [%],inhibition [7] [%],inhibition [8] [%],inhibition [9] [%],inhibition [10] [%],inhibition [11] [%],inhibition [12] [%],inhibition [13] [%],inhibition [14] [%],inhibition [15] [%],inhibition [16] [%],inhibition [17] [%],inhibition [18] [%],inhibition [19] [%],inhibition [20] [%]
COc1cc(Nc2ncc(-c3ccccc3)o2)cc(OC)c1OC,22.3,16.7,69.2,7.54,52.3,-2.74,-0.68,9.54,52.1,-0.73,-1.68,4.17,41.1,2.78,8.49,0.16,4.16,-0.88,0.25,-1.07
C[C@@H](Oc1cc(-n2cnc3ccc(OCC4CCN(C)CC4)cc32)sc1C(N)=O)c1ccccc1Cl,9.89,2.53,11,5.81,14,8.57,24.5,8.53,12.4,-5.23,3.11,2.92,10.4,0.11,2.71,5.93,6.07,0,0.95,5.15
COC(=O)Nc1nc2ccc(Sc3ccc(NC(=O)Nc4cc(C(F)(F)F)ccc4F)cc3)cc2[nH]1,72.3,3.61,31.3,3.45,33,1.12,2.57,11.8,58.9,1.61,10.9,0.49,2.36,3.33,-0.17,1.16,1.4,2.12,2.1,1.7
CNC(=O)c1cncc(/C=C/c2c(C)cccc2C)c1,2.52,21.9,70.3,6.54,57.3,-3.56,-1.77,7.09,51.3,-0.01,3.27,-1.68,16.2,6.81,42.4,13.4,61.9,-1.07,7.27,5.83
Fc1ccc(-c2ncn(CCCN3CCOCC3)c2-c2ccncc2)cc1,-0.98,-0.87,0.03,1.14,0.89,1.45,-0.45,1.71,5.07,-0.1,1.84,-0.04,1.04,1.9,-0.36,-4.64,-0.48,-0.91,2.71,-2.06
COc1ccc2cc(-c3c(-c4ccncc4)nc(-c4ccc(S(C)(=O)=O)cc4C)n3C)ccc2c1,42.6,4.62,18,2.92,13.5,2.91,6.27,2.97,11.7,-5.68,-4.46,3.03,7.1,5.32,3.88,29,85,-2.49,0.28,3.76
O=C(Nc1n[nH]c2cc(-c3cc(F)ccc3F)ccc12)C1CC1,74,13.8,49.6,8.06,51.4,2.02,4.05,3.87,19,-7.5,-2.71,1.38,4.54,1.69,3.35,1.78,2.23,-1.19,-2.01,3.87
CCS(=O)(=O)c1ccc(OC)c(Nc2ncc(-c3cccc(-c4ccccc4F)c3)o2)c1,18,60.6,91.4,13.7,77.8,1.79,4.33,7.9,65.1,0.9,2.28,8.74,55.5,-4.54,9.3,1.06,10.8,-0.93,3.93,0.57
CN(C)CCOc1ccc(-c2cc(-c3ccc4c(c3)CCC4=NO)c(-c3ccncc3)o2)cc1,19.4,2.44,22.1,2.01,20.3,-1.95,-0.08,2.43,18.6,1.32,2.27,-0.19,6.21,-1.43,1.43,1.76,15,0.42,2.57,-2.53
Clc1ccc(CNc2nccc(-c3cnn4ncccc34)n2)cc1,2.99,2.53,4.96,1.08,8.86,-0.45,3.1,3.17,7.59,1.22,2.45,1.31,3.34,-1.56,2.62,0.74,3.52,0.65,1.7,3.92
NS(=O)(=O)c1ccc(Nc2cc(-c3ccc(O)c(F)c3)n[nH]2)cc1,22.8,2.85,35.6,0.38,34.8,-2.35,8.38,0.56,16.9,1.86,1.05,-1.01,12.1,-5.24,-1.41,-4.55,-9.05,-1.3,-0.82,-8.87
CCC(=O)Nc1ccc(C)c(-c2ccc(C(=O)NCC3CC3)cc2)c1,3.61,2.81,3.14,2.28,2.9,1.63,2.14,0.38,3.75,-4.46,-3.83,1.71,3.32,1.57,3.88,4.7,5.22,-0.35,0.22,2.98
C[C@@H](Oc1cc(-n2cnc3ccc(OC4CCN(C)CC4)cc32)sc1C(N)=O)c1ccccc1Cl,7.51,3.29,13.1,0.35,7.3,-0.85,5.48,-1.57,2.18,-8.27,-3.62,-0.86,-0.94,4,6.6,2.72,3.15,-4.65,-3.35,2.4
